Calls of active or inactive are those of the source.
How the values were obtained:
[1] = test system: Plasmodium falciparum Sir2 (PF13_0152, Sir2A); assay: pfSir2 binders on small-molecule microarrays, primary screen, biochemical, small-molecule microarray, 635 nm fluorescence (AID 1098); settings: small-molecule microarray binding, fluorescence 635 nm; higher = more signal;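 note: score merges spot fluorescence intensity with its signal-to-noise ratio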
[2] = small-molecule microarray binders of probe aDKK1, primary screen, biochemical, biotinylated probe, 635/667 nm fluorescence (AID 1099); settings: higher = more signal;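 note: score merges 667nm spot fluorescence with signal to noise across triplicate slides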
[3] = small-molecule microarray binders of probe aCHRDL2, primary screen, biochemical, biotinylated probe, 635/667 nm fluorescence (AID 1100); settings: higher = more signal
[4] = splicing luciferase reporter signal modulators, primary screen, spliceosome inhibition project, cell-based, HEK293, splice +/- reporter (AID 1101); settings: luminescence, 24 h, higher = more signal, called active from +8 up or from −8 down;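 note: HEK293 cells carrying a splicing-competent luciferase reporter gene; test concentration not given here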
[5] = target: Fibroblast growth factor 10 (Homo sapiens) (UniProt O15520); assay: FGF10 binders on small-molecule microarrays, primary screen, biochemical, small-molecule microarray, 635 nm fluorescence (AID 1102); settings: FGF10 binding, fluorescence 635 nm, higher = more signal
[6] = test system: glycogen synthase kinase-3 (GSK3A per assay name; protocol says GSK3B); assay: GSK3 binders on small-molecule microarrays, primary screen, biochemical, small-molecule microarray, 635 nm fluorescence, GSK3A (AID 1103); settings: small-molecule microarray binding, fluorescence 635 nm; higher = more signal; note: the record names both GSK3A and GSK3B
[7] = target: Epidermal growth factor receptor (Homo sapiens) (UniProt P00533); assay: EGFR binders on small-molecule microarrays, primary screen, biochemical, small-molecule microarray, 635 nm fluorescence (AID 1104); settings: EGFR binding, higher = more signal;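 note: score merges 667 nm emission intensity with spot signal to noise over triplicate slides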
[8] = target: Follistatin-related protein 3 (Homo sapiens) (UniProt O95633); assay: FSTL3 binders on small-molecule microarrays, primary screen, biochemical, small-molecule microarray, 635 nm fluorescence (AID 1105); settings: FSTL3 binding, higher = more signal;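 note: score merges emission near 667 nm and signal to noise per printed spot across three slides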
[9] = target: Dickkopf-related protein 1 (Homo sapiens) (UniProt O94907); assay: DKK1 binders on small-molecule microarrays, primary screen, biochemical, small-molecule microarray, 635 nm fluorescence scan (AID 1106); settings: DKK1 binding, higher = more signal;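 note: score merges emission near 667 nm with signal to noise over three replicate slides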
[10] = test system: Inhibin beta A chain (activin A); assay: INHBA (activin A) binders on microarrays, primary screen, biochemical, small-molecule microarray, 635 nm fluorescence scan (AID 1107); settings: small-molecule microarray binding, higher = more signal;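 note: mouse activin A protein probed at 4.33 µg/mL on printed slides; score merges bound-protein fluorescence near 667 nm with spot signal-to-noise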
[11] = test system: Human papillomavirus type 1a protein E7 (residues 44-93); assay: HPV1a E7 fragment binders on microarrays, primary screen, biochemical, small-molecule microarray, residues 44-93, 635 nm fluorescence (AID 1108); settings: small-molecule microarray binding, fluorescence 635 nm; higher = more signal;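 note: E7 fragment applied at 1 µg/mL in TBST for 1 h at 4 C; score combines spot fluorescence with its signal to noise ratio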
[12] = modulators of HCV replicon luciferase signal, primary screen, HCV replication inhibitor project, Huh7 cells, luciferase reporter (AID 1109); settings: 48 h, higher = more signal;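 note: huh7 hepatoma cells harbouring a luciferase neomycin HCV replicon reporter; luciferase luminescence as measure of HCV replicon replication; test concentration not given here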
[13] = target: Left-right determination factor 2 (Homo sapiens) (UniProt O00292); assay: LEFTY2 binders on small-molecule microarrays, primary screen, biochemical, small-molecule microarray, 635 nm fluorescence scan (AID 1110); settings: LEFTY2 binding, higher = more signal
[14] = target: Calmodulin-1 (Homo sapiens) (UniProt P0DP23); assay: CALM1 binders on microarrays, EGTA buffer, profiling panel, biochemical, small-molecule microarray, Cy5-labelled CALM1 (AID 1111); settings: Cy5-CALM1 binding fluorescence, higher = more signal;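 note: labelled calmodulin applied in Tris saline Tween buffer holding calcium plus EGTA and DTT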
[15] = target: Calmodulin-1 (Homo sapiens) (UniProt P0DP23); assay: calcium-bound CALM1 binders on microarrays, profiling panel, artefact control for SMM control-protein annotation, biochemical, small-molecule microarray, Cy5-labelled CALM1, plus calcium (AID 1112); settings: Cy5-CALM1 binding fluorescence, higher = more signal;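 note: score merges spot fluorescence with signal to noise from triplicate slides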
[16] = small-molecule microarray binders of probe aWnt5a, primary screen, biochemical, biotinylated probe, 635/667 nm fluorescence (AID 1113); settings: higher = more signal;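 note: score merges 667 nm fluorescence intensity with signal-to-noise per printed feature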
[17] = small-molecule microarray binders of probe aShh, primary screen, biochemical, biotinylated probe, 635/667 nm fluorescence (AID 1114); settings: higher = more signal;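 note: probe is biotin-labelled aShh protein from a stem cell growth factor screen; measures binding of labelled protein to compounds printed on the slide; score merges feature fluorescence at 667 nm with signal-to-noise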
[18] = small-molecule microarray binders of probe aNog, primary screen, biochemical, biotinylated probe, 635/667 nm fluorescence (AID 1115); settings: higher = more signal;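 note: probe is biotinylated aNog protein used at 0.15 µg/mL for 1 h at 4 C; z-score combines 667 nm fluorescence of each spot with its signal to noise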
[19] = target: Torsin-1A-interacting protein 1 (Homo sapiens) (UniProt Q5JTV8); assay: LAP1 binders from COS7 cell lysate, primary screen, small-molecule microarray, 635/667 nm fluorescence (AID 1116); settings: COS7-hLAP1 lysate binding, 635 nm fluorescence, higher = more signal
[20] = target: Alpha-bungarotoxin (Bungarus multicinctus) (UniProt P60615); assay: alpha-bungarotoxin binders on microarray, profiling panel, artefact control for SMM control protein annotation, biochemical, small-molecule microarray, Alexa647 label, 635/667 nm fluorescence (AID 1117); settings: alpha-BTX-A647 binding fluorescence, higher = more signal
Alpha-bungarotoxin (Bungarus multicinctus), sequence (P60615 whole entry, looked up): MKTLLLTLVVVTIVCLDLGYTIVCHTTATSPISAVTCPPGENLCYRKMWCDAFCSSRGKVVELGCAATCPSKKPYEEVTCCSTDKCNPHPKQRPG

Fibroblast growth factor 10 (Homo sapiens), sequence (O15520 whole entry, looked up): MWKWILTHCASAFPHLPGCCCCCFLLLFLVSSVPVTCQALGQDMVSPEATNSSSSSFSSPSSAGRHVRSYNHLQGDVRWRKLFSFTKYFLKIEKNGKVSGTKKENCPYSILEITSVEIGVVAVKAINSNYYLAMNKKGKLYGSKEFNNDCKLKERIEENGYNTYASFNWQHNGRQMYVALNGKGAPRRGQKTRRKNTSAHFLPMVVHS
Torsin-1A-interacting protein 1 (Homo sapiens), sequence (Q5JTV8 whole entry, looked up): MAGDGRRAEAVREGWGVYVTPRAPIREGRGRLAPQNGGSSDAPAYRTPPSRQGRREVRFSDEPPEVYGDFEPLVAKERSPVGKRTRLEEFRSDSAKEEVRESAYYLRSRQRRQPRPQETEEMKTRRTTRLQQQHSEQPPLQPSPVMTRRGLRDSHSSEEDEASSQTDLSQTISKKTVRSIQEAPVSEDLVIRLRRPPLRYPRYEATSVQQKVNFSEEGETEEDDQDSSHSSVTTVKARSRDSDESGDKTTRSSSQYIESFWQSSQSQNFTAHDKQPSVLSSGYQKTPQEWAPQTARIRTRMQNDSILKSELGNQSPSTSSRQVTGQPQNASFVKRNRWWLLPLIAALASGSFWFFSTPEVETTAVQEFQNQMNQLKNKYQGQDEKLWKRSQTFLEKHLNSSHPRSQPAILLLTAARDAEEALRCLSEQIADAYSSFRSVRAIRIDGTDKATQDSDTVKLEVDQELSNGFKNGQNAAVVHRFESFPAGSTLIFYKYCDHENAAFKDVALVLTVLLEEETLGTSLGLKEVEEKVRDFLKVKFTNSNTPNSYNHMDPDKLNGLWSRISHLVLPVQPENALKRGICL
Left-right determination factor 2 (Homo sapiens), sequence (O00292 whole entry, looked up): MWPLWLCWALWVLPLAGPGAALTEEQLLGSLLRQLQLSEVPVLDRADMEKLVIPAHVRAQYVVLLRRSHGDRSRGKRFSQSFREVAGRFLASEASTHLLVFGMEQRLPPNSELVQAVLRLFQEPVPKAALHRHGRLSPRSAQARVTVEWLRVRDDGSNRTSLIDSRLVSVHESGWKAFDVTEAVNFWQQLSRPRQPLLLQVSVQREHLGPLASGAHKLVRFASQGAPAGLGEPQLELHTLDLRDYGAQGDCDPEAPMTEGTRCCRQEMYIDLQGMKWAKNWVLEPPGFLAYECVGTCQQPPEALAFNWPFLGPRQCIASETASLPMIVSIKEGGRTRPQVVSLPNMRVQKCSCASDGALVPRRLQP
Dickkopf-related protein 1 (Homo sapiens), sequence (O94907 whole entry, looked up): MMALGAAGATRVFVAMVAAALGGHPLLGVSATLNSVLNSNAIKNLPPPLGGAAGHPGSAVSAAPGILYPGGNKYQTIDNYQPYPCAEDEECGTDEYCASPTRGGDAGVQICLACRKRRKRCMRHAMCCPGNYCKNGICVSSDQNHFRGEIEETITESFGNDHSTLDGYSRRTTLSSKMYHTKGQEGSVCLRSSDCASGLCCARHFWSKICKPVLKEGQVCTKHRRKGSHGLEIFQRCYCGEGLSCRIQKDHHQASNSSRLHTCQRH
Follistatin-related protein 3 (Homo sapiens), sequence (O95633 whole entry, looked up): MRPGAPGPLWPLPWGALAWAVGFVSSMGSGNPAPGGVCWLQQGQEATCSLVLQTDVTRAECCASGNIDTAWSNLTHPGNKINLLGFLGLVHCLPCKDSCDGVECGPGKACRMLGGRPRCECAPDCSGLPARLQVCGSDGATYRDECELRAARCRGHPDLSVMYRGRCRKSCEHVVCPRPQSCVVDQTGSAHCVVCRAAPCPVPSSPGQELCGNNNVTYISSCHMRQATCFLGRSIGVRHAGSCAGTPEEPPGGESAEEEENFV
Epidermal growth factor receptor (Homo sapiens), sequence (P00533 whole entry, looked up): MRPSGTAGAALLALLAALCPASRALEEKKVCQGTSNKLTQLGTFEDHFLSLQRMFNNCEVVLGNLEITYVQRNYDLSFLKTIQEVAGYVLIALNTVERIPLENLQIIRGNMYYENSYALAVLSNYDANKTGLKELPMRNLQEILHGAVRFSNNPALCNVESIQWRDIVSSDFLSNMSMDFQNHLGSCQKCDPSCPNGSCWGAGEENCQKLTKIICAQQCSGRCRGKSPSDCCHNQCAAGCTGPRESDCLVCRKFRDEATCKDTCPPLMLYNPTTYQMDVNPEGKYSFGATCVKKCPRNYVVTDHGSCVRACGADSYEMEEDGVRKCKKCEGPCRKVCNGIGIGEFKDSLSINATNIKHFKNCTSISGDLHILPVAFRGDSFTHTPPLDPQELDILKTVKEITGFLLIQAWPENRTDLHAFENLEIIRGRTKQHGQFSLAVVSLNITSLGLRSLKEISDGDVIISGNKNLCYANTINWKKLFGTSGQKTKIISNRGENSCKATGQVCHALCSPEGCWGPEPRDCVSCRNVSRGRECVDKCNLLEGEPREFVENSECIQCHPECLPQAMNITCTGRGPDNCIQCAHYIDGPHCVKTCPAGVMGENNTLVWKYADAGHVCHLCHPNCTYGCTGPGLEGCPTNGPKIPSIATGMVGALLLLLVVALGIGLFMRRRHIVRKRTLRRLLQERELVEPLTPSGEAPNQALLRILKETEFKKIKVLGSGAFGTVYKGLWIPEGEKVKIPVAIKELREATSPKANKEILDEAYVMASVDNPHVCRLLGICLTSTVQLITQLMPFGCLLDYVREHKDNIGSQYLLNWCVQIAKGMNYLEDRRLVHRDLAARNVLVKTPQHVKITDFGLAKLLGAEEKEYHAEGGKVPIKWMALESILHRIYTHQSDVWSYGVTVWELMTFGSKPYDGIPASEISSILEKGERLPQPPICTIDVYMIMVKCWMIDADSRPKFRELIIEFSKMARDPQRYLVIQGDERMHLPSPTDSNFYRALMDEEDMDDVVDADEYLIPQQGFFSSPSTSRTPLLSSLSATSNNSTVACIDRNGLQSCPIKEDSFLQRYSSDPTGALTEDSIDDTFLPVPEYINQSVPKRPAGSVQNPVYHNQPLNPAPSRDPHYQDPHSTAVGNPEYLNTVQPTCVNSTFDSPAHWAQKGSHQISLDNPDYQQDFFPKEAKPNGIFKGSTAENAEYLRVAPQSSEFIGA

Structure (SMILES) | composite z-score [1] | composite z-score [2] | composite z-score [3] | z-score [4] | composite z-score [5] | composite z-score [6] | composite z-score [7] | composite z-score [8] | composite z-score [9] | composite z-score [10] | composite z-score [11] | z-score [12] | composite z-score [13] | composite z-score [14] | composite z-score [15] | composite z-score [16] | composite z-score [17] | composite z-score [18] | composite z-score [19] | composite z-score [20]
COc1ccc(C#Cc2ccc3c(c2)[C@]2(C(=O)N3)[C@H](c3ccc(OCCO)cc3)N3[C@H](c4ccccc4)[C@H](c4ccccc4)OC(=O)[C@H]3[C@@H]2C(=O)N2CCN(c3ncccn3)CC2)cc1 | 1.12 | -0.0149 | -0.275 | -0.188 (inactive) | 0.214 | 0.693 | 0.176 | 0.602 | 0.0015 | 0.433 | 1.25 | -1.18 | 0.201 | 1.91 | 0.722 | -0.252 | -0.262 | -0.474 | 0.45 | 0.235
COC(=O)C(CC#Cc1ccc2c(c1)[C@]1(C(=O)N2)[C@H](c2ccc(O)cc2)N2[C@H](c3ccccc3)[C@H](c3ccccc3)OC(=O)[C@H]2[C@@H]1C(N)=O)C(=O)OC | -0.532 | -0.207 | 0.613 | -0.192 (inactive) | -1.48 | -1.29 | -0.856 | -1.89 | -0.841 | -0.611 | -0.863 | -0.32 | -0.91 | -1.27 | 0.842 | -0.202 | -0.352 | -0.263 | -0.931 | -1.83
NC(=O)[C@@H]1[C@H]2C(=O)O[C@H](c3ccccc3)[C@H](c3ccccc3)N2[C@H](c2ccccc2OCCO)[C@@]12C(=O)Nc1ccc(C#CCCO)cc12 | 1.03 | -0.302 | 0.54 | 0.305 (inactive) | -0.293 | -0.802 | -0.461 | 0.118 | -0.647 | 0.233 | 0.42 | -1.02 | -0.388 | 0.613 | 0.154 | -0.226 | -0.221 | -0.139 | 0.0571 | 1.18
CC(C)(C)OC(=O)CC[C@@]1(C(=O)N2CCCCC2)N=C(c2ccc(OCCCO)cc2)O[C@@H]1c1ccccc1CN=[N+]=[N-] | 1.24 | 0.754 | 0.881 | -2.55 (inactive) | 0.56 | 0.53 | 0.0678 | 1.06 | -0.0065 | 0.534 | 1.46 | -2.36 | 0.0083 | 1.88 | 0.709 | 0.0629 | 0.199 | -0.685 | 2.04 | 2.27
CCOC(=O)C[C@H]1[C@H](OC(=O)Cc2ccc3c(c2)OCO3)[C@@H](NC(=O)c2ccccc2)c2cc(OCCCO)ccc2N1C(=O)c1ccc2ccccc2n1 | 0.347 | -0.0053 | -0.329 | -2.44 (inactive) | 0.274 | 0.329 | 0.548 | 0.0676 | 0.328 | 0.318 | 0.594 | 0.173 | 0.11 | 0.481 | -0.455 | -0.152 | 0.172 | -0.0675 | 0.761 | -0.055
CCOC(=O)C[C@H]1[C@H](OC(=O)c2ccc(C(=O)c3ccccc3)cc2)[C@@H](NC(=O)C2CCCCC2)c2cc(OCCCO)ccc2N1C(=O)Cc1ccc(OC)cc1 | 0.331 | 0.765 | 0.7 | 0.0309 (inactive) | 0.547 | 0.328 | 0.285 | 0.459 | 0.0351 | 0.666 | 0.773 | -1.96 | 0.0258 | 1.13 | 0.304 | -0.0907 | -0.0769 | -0.0597 | 0.602 | 0.237
COC(=O)[C@@]1(Cc2ccc(OC)cc2)[C@H]2c3cc(C(=O)N(C)C)n(Cc4cc(C)n(C)n4)c3C[C@H]2CN1C(=O)c1ccccc1 | 1.07 | 0.383 | 0.433 | -1.03 (inactive) | 1.43 | 0.902 | -0.232 | -0.0771 | -0.382 | 0.79 | 1.52 | -0.952 | -0.198 | 0.239 | 0.529 | 0.596 | 0.964 | 1.11 | 1.2 | -0.329
COc1ccc([Si](C)(C)[C@@H]2[C@@H](CC(=O)N(CCO)Cc3ccccc3)O[C@]3(C(=O)N(Cc4ccc(N5CCOC5=O)cc4)c4ccccc43)[C@H]2C)cc1 | 0.851 | 0.232 | 0.0947 | 0.24 (inactive) | 0.472 | 0.218 | 0.467 | 1.09 | 0.71 | 0.529 | 0.542 | -4.45 | 0.491 | 0.515 | 0.385 | -0.0337 | 0.321 | 0.264 | 1.02 | 0.989
CCCc1cc2c(n1Cc1ccc(OC)cc1)C(C)C1CN(C(=O)c3ccccc3)C(C)(C(=O)OC)C21 (stereo not given) | 0.862 | 1.27 | 1.59 | -1.94 (inactive) | 0.303 | 0.482 | -0.409 | 0.324 | -1.71 | 1.43 | 0.247 | -2.16 | -0.307 | 2.6 | 1.42 | 0.157 | 0.686 | 1.26 | 2.19 | 2.52
C=CCC(OC(C)=O)[C@@H]1[C@@H](N(Cc2ccc(-c3cccc(C(F)(F)F)c3)o2)C(=O)c2cccc3ccccc23)c2cc(OCCCO)ccc2N1C(=O)c1ccc(-c2ccccc2)cc1 (stereo not given in full) | 0.295 | 0.0007 | -0.0042 | -0.791 (inactive) | 0.192 | -0.579 | 0.181 | 0.248 | 0.518 | 1.09 | -0.535 | 0.182 | 0.0289 | -0.638 | 0.219 | -0.22 | -0.138 | -0.182 | -0.465 | 0.143
